Consider 60 compounds from PubChem BioAssay AID598 (SRMLSC, 2007).

In all, about 85,000 compounds went through this assay and about 5,100 (6%) were called active. Only a selection was taken, and actives are over-represented in it overall. A number with no mark means an inactive call.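 Rule for the calls: active = viability at or below 40%; inactive = viability above 40%.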

In general, viability refers to a read-out of living cells in per cent, often relative to untreated cells.

The nature of the assay: H69AR cell viability reduction – human, 86K library, primary screen (AID 598).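 Note: multidrug resistant small cell line overexpressing MRP-1 efflux transporter; 100% = mean luminescence of untreated control wells.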 The settings on record: H69AR lung tumor viability, ATP luminescence, 72 h; at 10 µM; hits give low values.
Take `CC(=O)Nc1ccc(S(=O)(=O)N2CCN(C(=O)c3ccccc3F)CC2)cc1`: the viability is 85.2%.
The figure for `CCC(C)NC(=O)c1ccccc1NC(=O)c1ccccc1N(C)S(C)(=O)=O` (stereo not given) is 108%; for `Cc1ccc(Nc2nc(CSc3nnnn3-c3ccccc3)cc(=O)[nH]2)cc1` it is 23.1% (active).
Consider `Nc1ccc(Nc2ccccc2)cc1`, for which the viability is 15.3% (active).
For `CCN1C(=O)/C(=C2\SC(N3CCCCC3)=NC2=O)c2ccccc21`, the viability is 67.4%.
With `Cc1ccc(-c2noc(CSc3nnc(-c4ccncc4)n3-c3ccc(F)cc3)n2)cc1`, the viability was 27.9% (active).
For the compound `CC1=CC(C)(C)Nc2ccc(OC(=O)CN3C(=O)C4CCCCC4C3=O)cc21` (stereo not given), the viability was 0.5% (active).
Consider `CCOc1ccccc1Nc1nnc(SCC(=O)Nc2cc(C)on2)s1`, for which the viability is 71.1%.
For the compound `CC[C@]1(O)CC2CN(CCc3c([nH]c4ccccc34)[C@@](C(=O)OC)(c3cc4c(cc3OC)N(C=O)[C@H]3[C@@](O)(C(=O)OC)[C@H](OC(C)=O)[C@]5(CC)C=CCN6CC[C@]43[C@@H]65)C2)C1` (stereo not given in full), the viability was 31.9% (active).
On to `CCOC(=O)C1CCN(C(=O)Nc2ccc(Cl)cc2)CC1`, for which the viability is 101%.
With `Cc1cc(NC(=O)CSc2nnc(-c3ccc(Cl)s3)o2)no1` the figure was 96.5%; with `CCc1ccc(CNC(=O)C2CC(=O)N(CCc3ccc(C)cc3)C2)cc1` (stereo not given), 99.5%.
Turning to `Cc1ccc(C(C(=O)NC2CCCC2)N(Cc2ccco2)C(=O)CCC(=O)Nc2ccccn2)cc1` (stereo not given), the viability is 69.7%.
Regarding `O=C(COC(=O)c1ccc2c(c1)OCCO2)NCc1ccccc1`, the viability is 92.1%.
The figure for `CCn1c(SCC(=O)Nc2cccc(F)c2)nnc1-c1cc2cc(Br)ccc2o1` is 34.7% (active); for `CCn1nccc1C(=O)Nc1ccc(Cl)c(Cl)c1` it is 77%; for `CCCCNC(=O)CCNC(=O)c1ccc(C(C)(C)C)cc1` it is 102%.
On to `CN(Cc1ccccc1)C(=O)COc1ccccc1`, for which the viability is 97.9%.
In the case of `O=C(Cn1cnc2c(nnn2Cc2ccc(F)cc2)c1=O)NCc1ccc2c(c1)OCO2`, the viability is 95.8%.
The figure for `COC(=O)C1=C(Nc2ccc(OC)cc2)C=C(C)C(C(=O)OC)C1c1ccc(C)cc1` (stereo not given) is 55.6%; for `CC1(C)COC(c2cccn2Cc2ccccc2Cl)=N1` it is 104%; for `O=C(c1cccc2ccccc12)N1CCN(c2ccccc2F)CC1` it is 56%.
On to `Cc1ccc(-n2nc3cc(C)c(NC(=O)c4cccnc4)cc3n2)cc1`, for which the viability was 82%.
As for `O=C(NCCSCc1ccccc1)c1ccc(Cl)c(S(=O)(=O)N2CCOCC2)c1`, the viability is 72.6%.
For the compound `COc1ccc(C2CC(c3ccc(C)cc3)Nc3ncnn32)cc1` (stereo not given), the viability was 91.5%.
Turning to `Cc1c(NC(=O)CSc2cccc3cccnc23)c(=O)n(-c2ccccc2)n1C`, the viability was 0.71% (active).
`O=C1CC(C(F)(F)C(F)(F)C(F)(F)C(F)(F)F)=Nc2ccccc2N1`: the viability is 92.7%.
Take `Cc1ccccc1NC(=O)NCc1ccco1`: the viability is 99.6%.
`N#CC1=C(N)N(c2ccccc2)C2=C(C(=O)CCC2)C1c1ccccc1` (stereo not given): the viability was 40.4%.
For `CCOC(=O)N1CCN(C(=O)c2cc3c(-c4ccc(Cl)cc4)nn(C)c3s2)CC1`, the viability is 31.4% (active).
With `CC(C)CC(=O)Nc1cc(C(F)(F)F)ccc1N1CCOCC1` the figure was 80.6%.
Consider `CCOc1c(Br)cc(/C=C2\C(=O)N(CCC#N)N=C2C)cc1OC`, for which the viability is 26.2% (active).
Consider `CCN1CCN(C(c2cccnc2)c2cc(Cl)c3cccnc3c2O)CC1` (stereo not given), for which the viability is 102%.
With `O=C(CCS(=O)(=O)c1cccc2nsnc12)N1CCN(c2ccccc2F)CC1` the figure was 91%; with `CCOCCCNC(=O)C(NC(=O)CNC(=O)c1ccccc1)c1ccc(C)cc1` (stereo not given), 101%.
As to `CCOc1ccccc1NC(=O)Nc1cc(OC)ccc1OC`, the viability was 93.8%.
In the case of `COc1ccccc1N1CCN(C(=O)c2cn(-c3ccccc3)nc2-c2cccnc2)CC1`, the viability was 21.9% (active).
Regarding `CCSc1nc(-c2ccc(OC)cc2)cc(-c2ccc(OC)cc2)c1C#N`, the viability was 88%.
As for `Cc1cccc(NC(=O)C2CC(=O)OC23CCCC3)c1` (stereo not given), the viability is 102%.
`O=C(CSc1nnc(-c2cccs2)n1-c1ccccc1)N1CCN(C(=O)c2ccco2)CC1`: the viability was 81.3%.
As for `O=C(COc1cc(Cl)c(Cl)cc1Cl)NC(=O)NC1CCCC1`, the viability is 90.7%.
With `CC(C)(C)NC(=O)Cn1c(SCC(=O)Nc2nccs2)nc2ccccc21` the figure was 92.5%.
Consider `CCOC(=O)C1=C(CNC2CCCCC2)NC(=O)NC1c1cc(C)ccc1C` (stereo not given), for which the viability was 80.5%.
The figure for `Nc1c(C(=O)NCc2ccccc2)sc2nc3c(cc12)C(=O)CCC3` is 65.5%; for `COc1cc(OC)cc(-c2cc3nc(C4CCN(C(=O)OC(C)(C)C)CC4)cc(=O)n3[nH]2)c1` it is 106%; for `COc1ccc(-c2nnc(SCC(=O)c3ccc4c(c3)OCCO4)o2)cc1` it is 102%.
Turning to `COc1ccc(-n2nnnc2SCC(=O)Nc2ccccc2)cc1`, the viability was 103%.
For the compound `CCn1c(SCC(=O)Nc2nc(C)cs2)nnc1C(C)NC(=O)c1ccccc1` (stereo not given), the viability is 88.1%.
On to `Cn1c(SCC(=O)C(C)(C)C)nnc1-c1ccccn1`, for which the viability was 98.3%.
In the case of `COC(=O)C1C(=O)NCC1c1ccc(C)cc1` (stereo not given), the viability is 82.2%.
With `CCCn1c(C)cc(C(=O)COC(=O)c2c(C)nn(-c3ccccc3)c2C)c1C`, the viability was 100%.
On to `O=c1c2ccccc2nnn1CSc1nnnn1-c1ccccc1`, for which the viability was 83.4%.
Turning to `CCN(c1ccccc1)S(=O)(=O)c1cccc(C(=O)O)c1`, the viability is 103%.
In the case of `CCCCCCOc1ccc(OC(=O)c2cccnc2)cc1`, the viability is 99.5%.
With `CCOC(=O)CN1C(=O)C(=O)c2cc(C)ccc21` the figure was 20.2% (active); with `Cc1ccccc1-c1nnc(SCC(=O)NCc2ccc3c(c2)OCO3)n1C`, 91.1%.
With `Cn1cnc([N+](=O)[O-])c1Nc1ccccc1O` the figure was 100%; with `CC1CCc2c(nc3ncnn3c2Nc2ccc(OC(F)(F)F)cc2)C1` (stereo not given), 69.4%; with `CCCCN(CC)CCCNC(=O)CS(=O)(=O)Cc1nc(-c2cccc(OC)c2)oc1C`, 88.1%.
On to `COc1cc2c(cc1OC)C(C(=O)NCc1ccco1)C1c3ccccc3CCN1C2=O` (stereo not given), for which the viability was 92.7%.
